Compound activity (PubChem)
pPAFAH FP inh: pPAFAH (human) enzyme inhibition; Q13093; recombinant pPAFAH, FP-rhodamine probe fluorescence polarization; inhibition, % at 3.39 µM; actives 1.5% (n = 330,000);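 active = inhibition above the mean inhibition across the screen plus 3 SD, cut at about 25% in these data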;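 note: inhibitors block binding of the rhodamine activity-based probe so polarization drops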
PAFAH1B3 inh: blocks human PAF acetylhydrolase 1B catalytic subunit 3; recombinant PAFAH1B3, FP-rhodamine probe, fluorescence polarization; inhibition, % at 3.39 µM; actives 0.28% (n = 340,000); Q15102;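 active = inhibition above the screen-wide average of all tested compounds plus 3 SD, cut at about 25% in these data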
Target sequence (Q15102 whole entry, looked up): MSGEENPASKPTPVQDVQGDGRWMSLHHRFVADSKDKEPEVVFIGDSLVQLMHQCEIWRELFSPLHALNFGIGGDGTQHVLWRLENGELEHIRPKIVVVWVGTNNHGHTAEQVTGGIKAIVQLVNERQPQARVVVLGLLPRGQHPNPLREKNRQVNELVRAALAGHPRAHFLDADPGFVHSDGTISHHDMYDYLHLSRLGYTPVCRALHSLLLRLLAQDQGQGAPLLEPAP
PAFAH2 FP inh: inhibitors of human PAFAH2. recombinant PAFAH2, FP-rhodamine activity probe, fluorescence polarization. inhibition, % at 3.39 µM. actives 0.99% (n = 340,000). AID 492956;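 active = inhibition above the mean over all tested compounds plus 3 SD, cut at about 30% in these data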;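 note: inhibitors block probe labeling of enzyme so polarization drops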
PKA-R1A activ: activates the PKA-R1A holoenzyme complex; P00514+P68181; PKA-R1A dissociation, Cy5-IP20 fluorescence polarization; scaled: DMSO 0%, 113 µM cGMP 100%; activation, % at 11.4 µM; actives 0.083% (n = 340,000);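 active = percent activation above the mean of all tested compounds plus 3 SD, cut at about 19% in these data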;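 note: higher means more PKAc released from R1A so a rise in polarization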
PKA-R2B activ: PKA-R2B complex activation; activation, % at 11.4 µM; PKA-R2B holoenzyme dissociation, Cy5-IP20 fluorescence polarization; R2B truncated from residue 108, S112A mutant; 0% DMSO only, 100% 113 µM cGMP; AID 504700; P22694+P31323; actives 0.079% (n = 340,000);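 active = activation above a cutoff set at the mean over all compounds plus 3 SD, cut at about 18% in these data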;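 note: higher means more holoenzyme dissociation and a rise in polarization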
Target sequence (P31323 whole entry, looked up, other chains not shown, the tested form may be a part): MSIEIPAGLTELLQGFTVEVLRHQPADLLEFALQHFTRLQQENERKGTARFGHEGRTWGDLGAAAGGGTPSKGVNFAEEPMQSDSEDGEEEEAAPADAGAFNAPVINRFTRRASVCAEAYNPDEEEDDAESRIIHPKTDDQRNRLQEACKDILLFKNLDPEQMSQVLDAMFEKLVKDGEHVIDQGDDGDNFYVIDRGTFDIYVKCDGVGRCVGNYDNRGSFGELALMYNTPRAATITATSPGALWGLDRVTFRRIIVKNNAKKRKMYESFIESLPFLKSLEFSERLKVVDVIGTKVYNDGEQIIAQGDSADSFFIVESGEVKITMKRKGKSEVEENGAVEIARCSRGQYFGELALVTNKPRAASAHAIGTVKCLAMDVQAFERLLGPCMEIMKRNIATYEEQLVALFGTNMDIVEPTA
PAFAH1B2 inh: inhibitors of human PAFAH1B2. P68402. recombinant PAFAH1B2, FP-rhodamine activity probe, fluorescence polarization. inhibition, % at 3.39 µM. actives 1.2% (n = 340,000). AID 492953;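 active = inhibition above the mean of all tested compounds plus 3 SD, cut at about 24% in these data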
Of the large screens only hits and unclear results are named; the others gave an inactive call. Only some compounds are listed: those with a hit (about 2.6% of all), similar ones and a draw of the others.

Cc1cc(NS(=O)(=O)c2ccc(NC(=O)C(C)Oc3ccc(Cl)cc3)cc2)no1 (stereo not drawn)	PAFAH1B2 inh 30
C=C(C1=CCN(S(=O)(=O)C(C)(C)C)[C@@H]1CCO)c1ccccc1	none (no result: pPAFAH FP inh)
N=C1S/C(=C\c2ccco2)C(=O)N1c1ccc2c(c1)OCO2	pPAFAH FP inh 31
Cc1ccc(C(=O)O)cc1-c1ccc(/C=C2/NC(=O)N(c3ccccc3)C2=O)o1	pPAFAH FP inh 29
O=C(CNCc1ccccn1)N1CCc2ccccc2C1	none
CC(=O)N1CCOc2ccc(S(=O)(=O)NCCc3ccc(C)cc3)cc21	PAFAH1B2 inh 32
NS(=O)(=O)c1cccc(NC(=O)CSc2n[nH]c(-c3ccccc3Br)n2)c1	none (no result: pPAFAH FP inh)
COc1ccc2c(c1)CC/C(=C\Nc1ccc3c(c1)OCO3)C2=O	pPAFAH FP inh 25
COc1ccc(CNc2cc(C)ccn2)cc1	none
COc1ccc2oc(=O)c(-c3csc(Nc4cccc(O)c4)n3)cc2c1	PAFAH1B3 inh 29, PAFAH1B2 inh 40
Cc1ccc(SCC(=O)OCC(=O)NCCc2ccccc2)cc1	pPAFAH FP inh 28, PAFAH1B2 inh 50
COc1cc(/C=C2/C(=O)NN(c3ccc(C)c(Cl)c3)C2=O)cc([N+](=O)[O-])c1O	none (no result: pPAFAH FP inh)
COc1cccc(NC(=O)N(C)C[C@H]2Oc3cc(Br)ccc3S(=O)(=O)N([C@H](C)CO)C[C@H]2C)c1	none (no result: pPAFAH FP inh, PAFAH1B3 inh, PAFAH2 FP inh, PAFAH1B2 inh)
Cc1ccc(NS(=O)(=O)c2cc(C(=O)OCC(=O)NCC3CCCO3)ccc2C)cc1 (stereo not drawn)	pPAFAH FP inh 34
Cn1nnc(NC(=O)/C=C/c2ccco2)n1	none (no result: PAFAH1B3 inh, PAFAH2 FP inh, PKA-R1A activ, PKA-R2B activ, PAFAH1B2 inh)
O=C(NNS(=O)(=O)c1ccccc1)c1ccccc1-n1cccc1	none
Cc1cc(/C=C2/C(=O)NN(c3ccccc3)C2=O)c(C)n1-c1cccc(O)c1	none
COc1cccc(CN2CC(C(=O)N(C)Cc3ccnc4ccccc34)CCC2=O)c1 (stereo not drawn)	none
CC(CCC(=O)O)(c1ccc(O)cc1)c1ccc(O)cc1	PAFAH1B2 inh 25
O=S(=O)(O)c1cc(Cl)cc(N=Nc2ccc(O)cc2O)c1O	PAFAH1B3 inh 25.6, PAFAH2 FP inh 34.7, PAFAH1B2 inh 42.4 (no result: pPAFAH FP inh)
CCOC(=O)c1c(C)[nH]c(C(=O)OCc2ccccc2)c1C	none
O=C(c1cccc(S(=O)(=O)N2CCCC2)c1)N1CCCC(C(F)(F)F)C1 (stereo not drawn)	none
CCOc1ccc(NS(=O)(=O)c2cc3c4c(c2)C(C)C(=O)N4CCC3)cc1 (stereo not drawn)	pPAFAH FP inh 25.9
O=C(NNS(=O)(=O)c1ccc(Cl)cc1)c1cc(-c2ccccc2)nc2ccccc12	PAFAH1B2 inh 60
O=C(CN1C(=O)NC2(CCCC2)C1=O)N1CCN(c2ccc(C(F)(F)F)cc2[N+](=O)[O-])CC1	none (no result: pPAFAH FP inh)
CN(C(=O)c1cc(-c2cccs2)nn1-c1ccccc1)C1CCS(=O)(=O)C1 (stereo not drawn)	none (no result: pPAFAH FP inh, PAFAH1B3 inh, PAFAH2 FP inh, PAFAH1B2 inh)
O=C(COC(=O)/C=C/c1c(F)cccc1Cl)NCC1CCCO1 (stereo not drawn)	none (no result: pPAFAH FP inh)
Cn1nnnc1SCC(=O)NCc1cc([N+](=O)[O-])ccc1O	none
Cc1sc2nc(CN3CCOCC3)nc(NS(=O)(=O)c3cc(Cl)ccc3Cl)c2c1C	none
CN(CCc1ccccn1)C(=S)NC(=O)c1ccco1	PAFAH1B2 inh 52.8
Cc1ccc(SCC(=O)NC(C)c2ccccc2)cc1 (stereo not drawn)	PAFAH1B2 inh 34
CC(=O)c1coc2c1cc(O)c1ccccc12	none
Cc1csc(NC(=O)CSc2sc3c(O)cc(=O)[nH]c3c2C#N)n1	pPAFAH FP inh 33.2, PAFAH2 FP inh 37.3
CCOc1ccc(NC(=O)N2CCC(NC(=O)C(Cc3ccccc3OC)NC(C)=O)CC2)cc1 (stereo not drawn)	none
CCN(CC(=O)Nc1ccc(OC)cc1)C(=O)c1ccc2c(=O)n3c(nc2c1)CCC3	none
COc1ccc(N(CC(=O)Nc2cc(C)ccc2C)S(=O)(=O)c2ccccc2[N+](=O)[O-])c(OC)c1	pPAFAH FP inh 29
O=C1OC2(CCCCC2)OC(=O)C1=CNc1nccs1	none
CC1CCCCC1NC(=O)CSc1nnc(COc2ccc(Cl)cc2)o1 (stereo not drawn)	PAFAH1B2 inh 29
Cc1nc2c(C(=O)NCCC(C)C)c[nH]n2c(=O)c1Cc1ccccc1F	pPAFAH FP inh 30.8
CCOc1cc(/C=N/N=C2/NC(=O)C(CC(=O)O)S2)ccc1OCc1ccc(Cl)cc1 (stereo not drawn)	pPAFAH FP inh 25
CCN(CC)S(=O)(=O)N1CCC(C(=O)NCC2COc3ccccc3O2)CC1 (stereo not drawn)	none
Cc1ccccc1OCCn1cc(C(=O)O)c2ccccc21	PAFAH1B2 inh 24
CCc1cccc(NC(=O)c2ccc(NS(=O)(=O)c3c(C)noc3C)cc2)c1	pPAFAH FP inh 29
O=C(CCN1C(=O)/C(=C/c2ccccc2Cl)SC1=S)NNC(=O)c1ccccc1O	pPAFAH FP inh 30
CC1CCC(C(C)C)C(OC(=O)CSc2nnc(N)s2)C1 (stereo not drawn)	PAFAH1B2 inh 27
COC/C=C/C1=CC2=CC(=O)C(C)(OC(=O)c3cnc4ccccc4n3)C(=O)C2=CO1 (stereo not drawn)	pPAFAH FP inh 54.8 (no result: PAFAH1B3 inh, PAFAH2 FP inh, PKA-R1A activ, PKA-R2B activ, PAFAH1B2 inh)
CCN(C(=O)CSc1cc(-c2ccccc2)c2ccc(OC)cc2n1)C1CCS(=O)(=O)C1 (stereo not drawn)	pPAFAH FP inh 26.2
COc1cc(O)c2c(c1)OC(C)(C)CC2=O	none
O=C(COC(=O)c1ccc(S(=O)(=O)NCc2ccco2)cc1)Nc1ncc(Cl)cc1Cl	pPAFAH FP inh 25
O=C1c2ccccc2C(=O)N1OCc1ccc(Cl)cc1	none
O=C(COc1ccc(Br)cc1)Nc1nnc(C2CC2)s1	none
O=C1C(=O)N2C(=C1C(=O)N1CCCCCC1)c1ccccc1CC21CCCC1	PAFAH1B2 inh 57
CC(=O)c1ccccc1OCc1ccc(S(=O)(=O)Cc2ccccc2)cc1	none
COCCNC(=O)CSc1cc(-c2ccccc2)c2ccc(OC)cc2n1	pPAFAH FP inh 29.6
C=CCNC(=O)Cn1nnc(-c2ccc(-c3ccc(OC)cc3)cc2)n1	none
Nc1ccn(C2OC(CCl)C(O)C2O)c(=O)n1 (stereo not drawn)	none (no result: pPAFAH FP inh, PAFAH1B3 inh, PAFAH2 FP inh, PAFAH1B2 inh)
Cc1ccc(Sc2ccc(NC(=O)CCN3C(=O)NC4(CCCC4)C3=O)cc2)c(C)c1	pPAFAH FP inh 32, PAFAH2 FP inh 38
COc1cc(C(=O)O[C@H]2CC(C)=CC[C@@]3(C)CC[C@@](O)(C(C)C)[C@H]23)ccc1O	PAFAH1B2 inh 34
Oc1ccc(-c2n[nH]c(=S)n2Cc2ccccc2)cc1	PAFAH1B2 inh 25
Oc1c(Cl)cccc1C=Nc1cc(C(F)(F)F)ccc1N1CCCC1	none
c1ccc(NC2=NCCN2CCCC2CCCCC2)cc1	none
